The record followed here is PubChem BioAssay (Tox21).

Experiment [1] can be described thus: qHTS assay to identify small molecule agonists of the hypoxia (HIF-1) signaling pathway - cell viability counter screen (AID 1224844; calls by dose curve; also: nearly all actives have a fitted effect of over 50% in size). A digest of the protocol:
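HRE-bla ME-180; 0.5% dFBS; cpd 17 h, 37C, 5% CO2; CellTiter-Glo lum., 30 min RT, post-FRET read, same wells.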
Background: In qHTS, concentration-response curves come from the screen itself.

Experiment [2] is described as follows: qHTS assay to identify small molecule agonists of the hypoxia (HIF-1) signaling pathway (AID 1224846; active = well fitted activation curve with a large enough effect in the signal ratio in the repeat runs, not every such curve was filed as active; the % refers to the signal ratio). The essentials:
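Reporter induction in HRE-bla ME-180 cells is taken as agonism: cells sit 5 hrs after plating, receive compounds or DMSO only, incubate 17 hrs at 37C under 5% CO2, and are loaded with CCF4-AM for beta-lactamase FRET measurement.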

Experiment [3] in a line: qHTS assay to identify small molecule agonists of H2AX - cell viability counter screen (AID 1224847; calls by dose curve;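 also: wild-type CHO-K1 cells; top concentration of the series differs between compounds; nearly all actives have a fitted effect of over 30% in size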). A digest of the protocol: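 Counter-screen for viability: CellTiter-Glo ATP luminescence read after 3 h compound treatment (15-point titration, 0.76% DMSO final) of CHO-K1 cells at 37C, with 30 min room-temperature reagent incubation.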
Experiment [4] is described as follows: qHTS assay to identify small molecule antagonists of the estrogen related receptor (ERR) signaling pathway from Tox21 library (AID 1224848). Also: nearly all actives have a fitted effect of over 50% in size. A digest of the protocol:
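ERR cell line, 2,000 cells/well. 6 h settle, then compound (DMSO) added; 18 h at 37 C; ONE-Glo luminescence after 30 min RT.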

A short description of experiment [5]: qHTS assay to identify small molecule agonists of the estrogen related receptor (ERR) signaling pathway from Tox21 library (AID 1224849; calls by dose curve; also: nearly all actives have a fitted effect of over 15% in size). As to conditions: ERR reporter cell line, ONE-Glo luciferase, 18 h; at 92.4 µM (top of the series) unless noted. The essentials:
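Tox21 compounds tested for ERR agonism in an NTP reporter cell line: 18 h treatment at 37 C, then ONE-Glo luminescence.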

A short description of experiment [6]: qHTS RealTime-Glo MT Cell Viability Assay in HepG2 cells - 24 hour (AID 1224867). Also: nearly all actives have a fitted effect of over 50% in size. A digest of the protocol: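 Real-time, nonlytic viability: 600 HepG2 cells/well mixed with NanoLuc enzyme plus prosubstrate; 5 h settle, compound (DMSO) added by pintool; luminescence monitored over 40 h at 37 C.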
A short description of experiment [7]: qHTS RealTime-Glo MT Cell Viability Assay in HEK293 cells - 32 hour (AID 1224868). Also: top concentration of the series differs between compounds; nearly all actives have a fitted effect of over 50% in size. A digest of the protocol: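 Cells + reagent dispensed (600 cells/well, HEK293) → 5 h at 37 C/5% CO2 → 23 nL compound in DMSO pinned → 40 h at 37 C → luminescence read at 0, 8, 16, 24, 32, 40 h.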
Experiment [8] can be described thus: A CellTox Green Cytotoxicity Assay to monitor cytotoxicity in HEK293 cells - 0 hour (AID 1224869). Also: nearly all actives have a fitted effect of over 50% in size. The essentials:
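Tox21 screen in HEK293: membrane-impermeant cyanine dye fluoresces on binding dead-cell DNA; compound pinned 5 h post-seeding, plates held at 37 C, signal read repeatedly through 40 h.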

A short description of experiment [9]: qHTS RealTime-Glo MT Cell Viability Assay in HepG2 cells - 40 hour (AID 1224870). Also: nearly all actives have a fitted effect of over 50% in size. A digest of the protocol:
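Real-time viability: cells seeded at 600 per well together with NanoLuc and cell-permeant prosubstrate, compounds added after 5 h incubation. Luminescence tracked at 0, 8, 16, 24, 32 and 40 h of exposure.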

Experiment [10] can be described thus: qHTS assay to identify small molecule agonists of H2AX (AID 1224845; active = well fitted activation curve with a large enough effect in the signal ratio in the repeat runs, not every such curve was filed as active; the % refers to the signal ratio). The essentials:
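Phospho-H2AX Ser139 measured by HTRF (ex 320 nm; em 665 and 620 nm) after 24 hr antibody incubation. Compounds, 15 concentrations, 0.76% DMSO, were applied to CHO-K1 cells for 3hr at 37C before lysis.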

A number with no mark means an inactive call. Results filed as inconclusive are left out. Activity calls are given as the source filed them. Unless noted, calls follow the shape of the dose curve; as a rule, active = well fitted curve in the direction sought with a large enough effect in the repeat runs; inconclusive = weak or mixed curves; inactive = no such curve, though single readings can be large; an effect the other way counts as inactive or inconclusive.
% is scaled to controls: 0 for no effect and ±100 for the full control effect.

For the compound `CC1NCCOC1c1ccccc1` (stereo not given), the Potency entry in experiment [1], in experiment [3], in experiment [4], in [6], in experiment [7] and in experiment [9] was “inactive” in each case. Besides, the outcome in experiment [2] and in experiment [8] was inactive. Besides, the activity change, positive = activation in experiment [5] is 0.163% [at 42.5 µM].

With `Oc1ccc2c3c1O[C@H]1[C@@H](O)C=C[C@H]4[C@@H](C2)NCC[C@@]341`, the Potency result in experiment [1], in experiment [3], in experiment [6], in [7] and in experiment [9] was “inactive” each time. The result in experiment [10] and in [8] was inactive. Moreover, in experiment [5], the activity change, positive = activation is -18.1%.

With `Cc1ccc(-c2nc3ccc(C)cn3c2CC(=O)N(C)C)cc1`, the Potency result in [1], in experiment [3], in experiment [4], in experiment [6] and in [9] was “inactive” each time. The compound was classed as inactive in experiment [2] and in experiment [8]. The activity change, positive = activation in experiment [5] was 37.3% [at 42.5 µM] (active).

With `CCC(C)(C#N)N=NC(C)(C#N)CC` (stereo not given), the Potency entry in experiment [1], in experiment [3], in [4], in experiment [6], in [7] and in experiment [9] was “inactive” throughout. For the same compound, the compound was called inactive in [2]. Moreover, the activity change, positive = activation in [5] was 3.15%.

For `C=C(C)[C@H]1CN[C@H](C(=O)O)[C@H]1CC(=O)O`, the Potency entry in [1], in experiment [3], in experiment [6] and in experiment [9] was “inactive” throughout. The compound was called inactive in experiment [10] and in experiment [8].

`COc1cccc([C@@]2(O)CCCC[C@@H]2CN(C)C)c1`: the Potency result in [1], in experiment [3], in [4], in [6] and in experiment [9] was “inactive” each time. Also, the result in [2] and in experiment [8] was inactive. For the same compound, in [5], the activity change, positive = activation was 1.87% [at 42.5 µM].

Regarding `CCCCCCC1CCOC1=O` (stereo not given), the Potency entry in [1], in experiment [3], in [4], in experiment [7] and in [9] was “inactive” throughout. For the same compound, the result in [10] and in [8] was inactive. Further, the activity change, positive = activation in experiment [5] was 0.0938%.

Regarding `CC(C)(N)Cc1ccc(Cl)cc1`, the Potency result in experiment [1], in [3], in [6] and in experiment [7] was “inactive” each time. Also, the result in experiment [2] and in [8] was inactive.

Take `N[C@@H](Cc1ccc(Oc2cc(I)c(O)c(I)c2)c(I)c1)C(=O)O`: the Potency entry in [1], in experiment [3], in [6], in [7] and in [9] was “inactive” each time. The call in experiment [10] and in experiment [8] was inactive.

Turning to `CCCN1CCC[C@@H]2Cc3[nH]ncc3C[C@H]21`, the Potency entry in experiment [1], in experiment [3], in experiment [4], in experiment [6] and in [9] was “inactive” in each case. Besides, the compound was called inactive in experiment [10] and in [8]. Also, the activity change, positive = activation in experiment [5] was 0.879% [at 42.5 µM].

Turning to `CN=CNc1ccc(C)cc1C`, the Potency result in experiment [1], in [3], in experiment [4], in [6], in experiment [7] and in [9] was “inactive” in each case. In addition, the call in experiment [2] and in experiment [8] was inactive. Moreover, in experiment [5], the activity change, positive = activation is 1.36%.

Consider `CN(C)CCc1c[nH]c2cccc(OP(=O)(O)O)c12`, for which the Potency result in experiment [1], in experiment [3], in experiment [6], in experiment [7] and in experiment [9] was “inactive” each time. Moreover, the call in experiment [10] was inactive.

On to `NCC1(CC(=O)O)CCCCC1`, for which the Potency entry in [1], in [3], in experiment [6], in [7] and in [9] was “inactive” each time. Moreover, the outcome in experiment [10] was inactive.

In the case of `CC[C@@H](CO)NC(=O)[C@@H]1C=C2c3cccc4[nH]cc(c34)C[C@H]2N(C)C1`, the Potency result in experiment [1], in [3], in experiment [4], in [7] and in [9] was “inactive” throughout. For the same compound, the outcome in experiment [2] and in experiment [8] was inactive. Further, the activity change, positive = activation in experiment [5] was -0.565% [at 42.5 µM].

With `Cc1ccc2cc(C)ccc2c1`, the Potency entry in experiment [1], in [3], in [4], in experiment [6], in [7] and in experiment [9] was “inactive” throughout. Moreover, the compound was called inactive in [2] and in experiment [8]. Moreover, the activity change, positive = activation in [5] is 0.0091%.

For `N[C@@H]1C[C@H]1c1ccccc1`, the Potency entry in experiment [1], in [3] and in experiment [7] was “inactive” in each case. Also, the outcome in [10] and in experiment [8] was inactive.

With `O=P(O)(O)c1ccccc1`, the Potency entry in [1], in experiment [3], in experiment [6], in [7] and in experiment [9] was “inactive” throughout. The compound was called inactive in [10] and in experiment [8].

`c1cncc([C@@H]2CCCCN2)c1`: the Potency entry in experiment [1], in experiment [3], in experiment [6], in [7] and in [9] was “inactive” throughout. For the same compound, the result in experiment [2] and in experiment [8] was inactive.

Regarding `OP(O)c1ccccc1`, the Potency entry in [1], in experiment [3], in experiment [4], in experiment [6], in experiment [7] and in experiment [9] was “inactive” in each case. In addition, the compound was classed as inactive in experiment [2] and in experiment [8]. Also, in experiment [5], the activity change, positive = activation is 1.75%.

Turning to `CC1N=C(N)OC1c1ccccc1` (stereo not given), the Potency entry in [1], in [3], in experiment [6] and in [7] was “inactive” throughout. Besides, the result in experiment [10] and in experiment [8] was inactive.

`CCN[C@H](C)Cc1cccc(C(F)(F)F)c1`: the Potency result in [1], in experiment [3], in experiment [6], in experiment [7] and in [9] was “inactive” each time. The compound was classed as inactive in experiment [2] and in experiment [8].
